Rows were chosen to be rich in hits. Some 15% of all compounds tested hit in one or more screens of this group.
VP16 counter = Gal4-VP16 reporter inhibition counter-screen; Drosophila S2 Gal4-VP16 UAS-luciferase, luminescence, 20 h; Potency, µM (titrated, usually from 53.6 µM), most hits filed as inhibitors; actives 3.5% (n = 310,000); AID 2546;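 note: Gal4-VP16 expression switched on by copper sulfate through the metallothionein promoter; nearly all actives have a fitted effect of over 50% in size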
DT40 TDP1 no CPT = qHTS for Inhibitors of human tyrosyl-DNA phosphodiesterase 1 (TDP1): qHTS in cells in absence of CPT | DT40 Tdp1-/- hTDP1 cells, no CPT, ATP luminescence, 48 h | Potency, µM (doses to about 46.2 µM), most hits filed as inhibitors | actives 15% (n = 420,000); note: nearly all actives have a fitted effect of over 55% in size
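Growth kinetics read by CellTiter-Glo luminescence after ≥48 hr at 37 °C. Cells: DT40 Tdp1-/- stably carrying human TDP1, 400 per well, compound exposure in the absence of CPT (DMSO vehicle).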
ELG1 repair inh = blocks ELG1-dependent DNA repair in HEK293T cells. HEK293T ELG1-luciferase reporter, luminescence, 16 h; DNA damage induced by 5-fluorouridine. Potency, µM (highest dose often 46.1 µM), most hits filed as inhibitors. actives 2.3% (n = 330,000); note: nearly all actives have a fitted effect of over 55% in size
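DMSO vehicle served as the neutral condition. Each well held 2,000 cells given 5-fluorouridine plus compound; after 16 hr at 37 °C/5% CO2, ONE-Glo was added and luciferase measured 30 min later.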
RORgamma inh = blocks mouse ROR gamma transcriptional activity; Drosophila S2 Gal4-RORgamma UAS-luciferase reporter, 20 h; Potency, µM (series often up to 53.6 µM), actives largely listed as inhibitors; actives 5.4% (n = 310,000); AID 2551; note: nearly all actives have a fitted effect of over 60% in size
Target sequence (P51450 whole entry, looked up, the tested form may be a part): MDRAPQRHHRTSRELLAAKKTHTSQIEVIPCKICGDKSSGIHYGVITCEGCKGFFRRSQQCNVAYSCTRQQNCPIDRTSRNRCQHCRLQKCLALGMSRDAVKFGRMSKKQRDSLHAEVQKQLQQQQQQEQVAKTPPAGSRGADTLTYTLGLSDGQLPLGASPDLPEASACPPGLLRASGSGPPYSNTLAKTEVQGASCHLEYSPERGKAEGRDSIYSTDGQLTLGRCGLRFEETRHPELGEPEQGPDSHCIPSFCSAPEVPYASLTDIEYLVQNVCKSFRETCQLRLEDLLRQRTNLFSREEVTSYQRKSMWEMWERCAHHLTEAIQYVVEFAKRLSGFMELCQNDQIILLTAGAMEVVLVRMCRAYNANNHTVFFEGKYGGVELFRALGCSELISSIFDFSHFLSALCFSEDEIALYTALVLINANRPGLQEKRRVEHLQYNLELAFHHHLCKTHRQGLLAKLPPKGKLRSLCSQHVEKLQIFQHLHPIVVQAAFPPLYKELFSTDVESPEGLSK
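Luminescence from a UAS-regulated Photinus luciferase reporter in stably transfected Drosophila Schneider cells is measured; decreased signal marks ROR gamma inhibition. Fusion expression is induced by 700 uM copper sulfate for 20 hr.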
12-LOX inh = blocks human arachidonate 12S-lipoxygenase | P18054 | Potency, µM (highest dose often 108 µM), actives largely listed as inhibitors | AID 1671190 | actives 1.1% (n = 580,000) | purified 12hLO, xylenol orange hydroperoxide absorbance
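Purified human 12hLO (150 nM final) in 25 mM Hepes, 0.01% Triton X-100, pH 7.0 was preincubated 15 min at room temperature with compound. Then 40 uM arachidonic acid was added, 30 min. Hydroperoxide was read by Fe-XO absorbance ratio 573/405 nm.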
DT40 TDP1 CPT = growth inhibition of DT40 Tdp1-/-;hTDP1 cells with camptothecin (screen for TDP1 inhibitors); chicken DT40 Tdp1-/-;hTDP1 cells + 20 nM CPT, ATP luminescence, 48 h; Potency, µM (top dose mostly 46.2 µM), most hits filed as inhibitors; actives 12% (n = 420,000); AID 686979; note: nearly all actives have a fitted effect of over 55% in size
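Chicken DT40 Tdp1-/- cells complemented with human TDP1, 400 cells/well, exposed to compounds plus 20 nM camptothecin for at least 48 h at 37 C; viability read as ATP content by CellTiter-Glo luminescence.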
Hits are given with their value; n = inactive; u = inconclusive; x = not tested or not shown; ! = a repeat was not active; [ ] = dose if it differs, or a comment. Calls come from the whole dose curve; as a rule, active = well fitted curve in the direction sought with a large enough effect; inconclusive = small, poorly fitted or top-dose-only effect, or another doubt; inactive = no such curve, though single readings can be large; an effect the other way counts as inactive or inconclusive.

SMILES	VP16 counter	DT40 TDP1 no CPT	ELG1 repair inh	RORgamma inh	12-LOX inh	DT40 TDP1 CPT
Cn1c(SCC(=O)c2ccc3c(c2)NC(=O)CO3)nnc1-c1ccncc1	x	x	x	x	n	x
CCOc1ccc(CCN2C(=S)N([C@@H](CC(C)C)CN3CCCC3CN3C(=S)NC[C@@H]3CC(C)C)C[C@@H]2CC(C)C)cc1 (some centres not stated)	x	18µM	x	x	u	u
Cc1cc(SCC#N)n2nc(C)c(-c3ccccc3)c2n1	2.5µM	n	23µM	1.3µM	n	n
CN(CC(=O)Nc1cccc(F)c1)C(=O)c1ccc(-c2cccc(C(F)(F)F)c2)o1	x	u	0.29µM	x	n	u
CC(=O)Nc1cccc(OCC(=O)Nc2cccc(S(=O)(=O)N3CCCC3)c2)c1	x	21µM	u	x	n	21µM
CCN(Cc1ccccc1)C(=O)[C@@H]1CCC(=O)N[C@@H]1COC	x	x	x	x	n	x
Cc1ccc(Cn2c(-c3nonc3N)nc3ccccc32)cc1	n	n	n	n	n	n
COc1cc(Br)c(C[N+]2(CCOCCC3CCC4CC3C4(C)C)CCOCC2)cc1OC (configuration not stated)	x	1.9µM	x	x	x	1.9µM
CC(=O)c1cccc(Oc2ccc(C#N)c(C#N)c2)c1	x	x	x	x	n	x
CCOc1ccccc1NC(=O)CCSc1nc2n[nH]c(C)c2c(=N)n1-c1ccccc1Cl	n	u	3.2µM	n	n	u
CC(=O)NC(c1cccc(F)c1)c1nc(-c2csc3ccccc23)cs1 (configuration not stated)	x	u	x	x	u	23µM
COC(=O)Cn1c(=NC(=O)c2cccc(OC)c2)sc2cc(OC)ccc21	n	23.1µM	u	n	n	n
[O-][n+]1ccccc1SSc1cccc[n+]1[O-]	0.891µM	0.119µM	x	0.355µM	u	0.106µM
O=C(Nc1cccc(OC(F)(F)F)c1)C1Cc2c(-c3ccc4c(c3)OCO4)ccnc2O1 (configuration not stated)	x	20.6µM	x	x	n	16.4µM
CCOC(=O)c1c2c(n(-c3ccc(OC)cc3)c1C)C(=O)C(=O)c1ccccc1-2	x	2.1µM	x	x	x	3.3µM
CCN1C(=O)CC(N2CCN(c3ccc(Cl)cc3)CC2)C1=O (configuration not stated)	n	n	n	n	n	n
CN(C)C(CNC(=O)CC1C=CCC1)c1cccs1 (configuration not stated)	x	x	x	x	n	x
C[C@@H]1CCC(=O)N(CC[C@H](Sc2ccc(Br)cc2)c2ccccc2)CC1	x	20µM	n	x	u	18µM
O=C(Nc1ccc2ccccc2c1)C(c1ccccc1)n1c(=O)c(-c2cc3ccccc3[nH]2)nc2ccccc21 (configuration not stated)	x	16µM	x	x	u	u
N#C/C(=C\c1cccs1)C(=O)NCc1ccccc1	n	21µM	n	n	n	12µM
CCn1c(SCc2nc(N)nc(Nc3ccccc3)n2)nnc1C1CC1	x	x	x	x	n	x
O=C(Cc1c(F)cccc1Cl)N1CCOCC1	n	n	n	n	n	n
CCCNc1nc(-c2ccc3[nH]c(=O)oc3c2)cs1	x	x	x	x	13µM	x
O=C(N/N=C/c1cccs1)C1CC(=O)N(c2ccccc2)C1 (configuration not stated)	n	n	n	n	n	n
CC(=O)Nc1cc(C(=O)NCc2ccc(C)cc2)ccc1S(=O)(=O)c1ccc(Cl)cc1	x	16µM	x	x	n	u
SMILES	VP16 counter	DT40 TDP1 no CPT	ELG1 repair inh	RORgamma inh	12-LOX inh	DT40 TDP1 CPT
Cc1ccccc1Oc1ccc(NC(=O)C2CC=CCC2C(=O)O)cc1 (configuration not stated)	n	6.5µM	n	n	n	15µM
Cc1ccccc1CC(=O)Nc1cccc2cccnc12	x	x	x	x	n	x
CN(CC(=O)NC(N)=O)Cc1ccsc1	x	x	x	x	n	x
CCOc1ccc(CC(=O)N2CCC(n3cc(-c4nc(C(C)C)no4)nn3)C2)cc1 (configuration not stated)	x	x	x	x	n	x
O=C(NC1C[C@H]2CC[C@@H](C1)N2C(=O)c1ccoc1)c1ccncc1 (some centres not stated)	x	x	x	x	n	x
O=C(Nc1cccc(C(F)(F)F)c1)C1CCN(S(=O)(=O)c2cccc3nsnc23)CC1	x	23µM	x	x	n	23µM
Clc1c(CSc2nc3ccccc3o2)nc2ccccn12	7.1µM	u	u	u	u	u
OC1(c2csc(CN3CCN(c4ccccn4)CC3)n2)CCN(C2CCCC2)CC1	x	x	x	x	n	x
COCCNC(=O)c1ccc2c(c1)N(Cc1cc(C)ccc1C)C(=O)c1ccccc1S2=O (configuration not stated)	x	14.6µM	x	x	n	u
Cn1c(=O)c2c(ncn2CCC(=O)Nc2ccc(Cl)c(Cl)c2)n(C)c1=O	x	x	x	x	n	x
COc1ccc2cc(CN(Cc3ccco3)C(c3nnnn3C3CCCCC3)C(C)C)c(=O)[nH]c2c1 (configuration not stated)	n	u	n	n	n	23µM
COc1ccc(-c2ccc3oc(-c4ccc(OC)cc4)c(C#CCO)c3c2)cc1	x	u	x	x	u	23.1µM
Cc1noc(C)c1S(=O)(=O)N1CCC(C(=O)Nc2ccccn2)CC1	n	n	x	u	n	n
O=C(CCc1ccccc1)N1CCc2nc3cc(-c4ccccc4)[nH]n3c(=O)c2C1	x	x	x	x	n	x
Fc1ccc(-c2cnc3n[nH]c(-c4ccccc4)c3n2)cc1	x	x	x	x	n	x
Cn1c(=O)c2c(SCc3ccccn3)nc(CC(C)(C)C)nc2n(C)c1=O	n	21µM	u	n	n	21µM
CC(C)CN(CCNC(=O)CN1C(=O)CSc2ccc(S(=O)(=O)N3CCOCC3)cc21)CC(C)C	n	20.6µM!	n	n	n	18.4µM!
Cc1ccc(NC(=O)CSc2nc(-c3ccc(C(C)(C)C)cc3)nc3cc(=O)[nH]n23)cc1C	x	u	x	x	n	u
COc1ccc(C2CC=C(C(C)=O)CN2S(=O)(=O)c2ccc(C)cc2)cc1 (configuration not stated)	x	23µM	x	x	n	u
CCN(CC)CCCNC(=O)c1cc2c(=O)n(CC)c3ccccc3c2s1	n	u	u	n	n	u
COc1cccc(C2=Cc3ccc(F)cc3C(CC(C)=O)N2c2ccc(C#CC3(O)CCCCC3)cc2)c1 (configuration not stated)	x	u	x	x	16µM	u
CCOc1ccc(-c2cc(NC(=O)c3c(F)cccc3F)c(C(=O)OC)s2)cc1	x	n	x	x	n	n

Source: PubChem
